Sampled rows, rich in hits. Any-hit rate of the full collection: about 21%.
IL1B secr inh: inflammasome signaling inhibition, IL-1 beta readout | THP-1 LPS/ATP IL-1B secretion, AlphaLISA, 16 h; active compounds read low | activity change, % at 57.5 µM | hit rate 4.7% among 360,000; in the data active = activity change below about -50%; inconclusive = mostly about -30% to -49%
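THP-1 cells pretreated 1 hr with compounds (up to 57.5 uM final), then stimulated with LPS (250 ng/mL final) plus ATP (1.25 mM final); secreted IL-1B measured by AlphaLISA after 16 hr, decreased signal indicating inhibition.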
DT40 TDP1 no CPT: qHTS for Inhibitors of human tyrosyl-DNA phosphodiesterase 1 (TDP1): qHTS in cells in absence of CPT. DT40 Tdp1-/- hTDP1 cells, no CPT, ATP luminescence, 48 h. Potency, µM (highest dose often 46.2 µM), for the others: at the top dose activity change, negative = growth inhibition, usual class: inhibitors. AID 686978, 2013. hit rate 15% among 420,000; also: potency is read from the fitted curve at half-maximal effect; nearly all actives have a fitted effect of over 55% in size
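No-CPT arm: Tdp1-/-;hTDP1 DT40 cells (400/well) plus compounds, incubated ≥48 hr at 37 °C. Readout CellTiter-Glo luminescence.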
RORgamma inh: ROR gamma (mouse) transcription inhibition | P51450 | Drosophila S2 Gal4-RORgamma UAS-luciferase reporter, 20 h | Potency, µM (series often up to 53.6 µM), inactives show at the top dose activity change, negative = inhibition, most hits filed as inhibitors | hit rate 5.4% among 310,000 | AID 2551; also: potency is read from the fitted curve at half-maximal effect; nearly all actives have a fitted effect of over 60% in size
Target sequence (P51450 whole entry, looked up, the tested form may be a part): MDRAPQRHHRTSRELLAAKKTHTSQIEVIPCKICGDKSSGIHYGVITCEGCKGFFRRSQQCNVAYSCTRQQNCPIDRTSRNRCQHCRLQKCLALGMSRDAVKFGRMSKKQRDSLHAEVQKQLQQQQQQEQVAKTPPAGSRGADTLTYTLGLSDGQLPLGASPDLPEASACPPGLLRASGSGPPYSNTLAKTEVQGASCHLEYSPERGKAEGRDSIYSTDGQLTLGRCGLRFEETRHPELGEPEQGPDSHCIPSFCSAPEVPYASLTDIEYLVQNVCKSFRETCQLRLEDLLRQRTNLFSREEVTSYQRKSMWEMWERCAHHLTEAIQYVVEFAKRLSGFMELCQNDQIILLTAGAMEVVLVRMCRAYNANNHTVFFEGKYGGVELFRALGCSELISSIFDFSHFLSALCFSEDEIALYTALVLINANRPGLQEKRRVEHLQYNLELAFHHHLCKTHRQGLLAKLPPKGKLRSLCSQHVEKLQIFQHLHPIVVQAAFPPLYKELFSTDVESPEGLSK
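Drosophila Schneider cells stably carrying a metallothionein-driven Gal4 DBD–ROR gamma fusion and a UAS-Photinus luciferase reporter were exposed to compound for 1 hr, then induced with copper sulfate (700 uM final) for 20 hr at ambient temperature before luminescence reading.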
VP16 counter: inhibits Gal4-VP16 luciferase reporter, ROR gamma counter-screen; Potency, µM (series often up to 53.6 µM), for the others: at the top dose activity, negative = inhibition, hits mostly inhibitors; hit rate 3.5% among 310,000; Drosophila S2 Gal4-VP16 UAS-luciferase, luminescence, 20 h; AID 2546;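 also: Gal4-VP16 expression switched on by copper sulfate through the metallothionein promoter; potency is read from the fitted curve at half-maximal effect; nearly all actives have a fitted effect of over 50% in size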
TDP1 cell CPT: DT40-hTDP1 cell growth loss with CPT. chicken DT40 Tdp1-/-;hTDP1 cells + 20 nM CPT, ATP luminescence, 48 h. Potency, µM (doses to about 46.2 µM), for inactives: at the highest dose activity change, negative = growth inhibition, most hits filed as inhibitors. hit rate 12% among 420,000; also: potency is read from the fitted curve at half-maximal effect; nearly all actives have a fitted effect of over 55% in size
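Chicken DT40 Tdp1-/- cells complemented with human TDP1, 400 cells/well, exposed to compounds plus 20 nM camptothecin for at least 48 h at 37 C; viability read as ATP content by CellTiter-Glo luminescence.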
ELG1 DNA repair: blocks ELG1-dependent DNA repair in HEK293T cells. HEK293T ELG1-luciferase reporter, luminescence, 16 h; DNA damage induced by 5-fluorouridine. Potency, µM (highest dose often 46.1 µM), for inactives: at the top dose activity change, negative = inhibition, most hits filed as inhibitors. hit rate 2.3% among 330,000; also: potency is read from the fitted curve at half-maximal effect; nearly all actives have a fitted effect of over 55% in size
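5-Fluorouridine DNA damage + compound/DMSO, 2,000 cells/well, 16 h, 37 °C/5% CO2. ONE-Glo, 30 min RT, luminescence. Readout = decrease in reporter signal.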
The depositor's hits bear a star; ? = inconclusive; / = no result given; ! = a repeat was not active; [ ] = another dose, or the depositor's remark. Unless noted, calls follow the shape of the dose curve; as a rule, active = well fitted curve in the direction sought with a large enough effect; inconclusive = small, poorly fitted or top-dose-only effect, or another doubt; inactive = no such curve, though single readings can be large; an effect the other way counts as inactive or inconclusive. % is scaled to controls: 0 for no effect and ±100 for the full control effect.

SMILES	IL1B secr inh	DT40 TDP1 no CPT	RORgamma inh	VP16 counter	TDP1 cell CPT	ELG1 DNA repair
CC(C)c1ccc([C@@H]2O[C@H](CCc3ccccc3)Cc3[nH][nH]c(=O)c32)cc1	-10	?	/	/	-29%	/
CN1CCc2c(OCC(=O)N3N=C(c4cccs4)CC3c3ccc(F)cc3)cccc2C1=O (stereo not drawn)	-67*	29µM*	-37%	1%	12µM*	-14%
O=C1N(Cc2ccccc2)c2ccccc2C1(O)c1c[nH]c2ccccc12 (stereo not drawn)	/	-30%	/	/	-17%	/
CCOc1ccccc1NC(=S)N1CCCCCC1	19	?	14µM*	?	?	14%
CC[C@H](C)[C@H](NC(=O)[C@H](CCC(=O)O)NC(=O)CNC(=O)[C@@H](NC(=O)[C@H](CCC(=O)O)NC(=O)[C@H](CCC(=O)O)NC(=O)[C@H](CC(C)C)NC(=O)CNC(=O)[C@@H]1CCCN1C(=O)[C@H](CCC(=O)O)NC(=O)[C@@H](N)[C@@H](C)O)C(C)C)C(=O)N[C@@H](CCC(=O)O)C(=O)N[C@@H](CCC(N)=O)C(=O)N[C@@H](CCCCN)C(=O)N[C@@H](CCC(N)=O)C(=O)N[C@@H](CC(C)C)C(=O)N[C@@H](CCC(N)=O)C(=O)O	/	/	-7%	-10%	/	/
COc1ccc(-n2ncc(C(=O)N3CCN(C4CCCCC4)CC3)c2C2CCN(C(=O)OC(C)(C)C)CC2)cc1	/	21µM*	/	/	?	/
CC1(C(=O)NCc2cccs2)CCN1C(=O)Cc1cccc2ccccc12 (stereo not drawn)	-4	16µM*	/	/	29µM*	/
Cc1nn(C(=O)COc2ccccc2Br)c(C)c1Sc1ccccc1	/	-18%	/	/	-7%	/
COc1ccc(CN2CCN(S(=O)(=O)c3ccc(NC(C)=O)cc3)CC2)c(OC)c1OC	-4	?	4%	-11%	16µM*	?
O=C(Nc1ccc(Br)c(C(F)(F)F)c1)c1ccccc1	0	23µM*	22%[10 µM]	-8%	21µM*	?
N#Cc1ccccc1S(=O)(=O)N1CCN(C(=O)C2CCCCC2)CC1	-3	-5%	/	/	-5%	-1%
Cc1cccc(C)c1-n1nnnc1C1(C)CCC(=O)N1CC1CCCCC1 (stereo not drawn)	22	?	/	/	?	/
O=C(C[n+]1cccc2cccc(O)c21)c1ccc(F)cc1	/	?	/	/	7.1µM*	/
O=C(c1ccc(F)cc1)N1CCC(C(=O)N(Cc2ccccc2)c2ccccc2)CC1	-2	18µM*	/	/	23µM*	-16%
COCCCN1C(=O)C(CC(=O)NC2CCCCC2)CC(C(=O)N2CCOCC2)=C1C (stereo not drawn)	14	-5%	/	/	1%	/
CC(C)C[C@@H](CC(=O)N[C@H](CC(=O)N[C@@H]1CCCC[C@H]1C(=O)N[C@H](CC(=O)N[C@@H](CCC(=O)O)CC(=O)O)Cc1ccccc1)C(C)C)NC(=O)[C@@H]1CNCC[C@H]1N	/	/	4%	-5%	/	/
COC(=O)COc1ccc(Oc2nc(NC(C)(C)C)nc(N3CCOCC3)n2)nn1	/	-5%	/	/	-23%	/
CC(=O)Nc1cc(C(=O)N2CCCC2)ccc1Sc1ccc(Cl)cc1	3	?	?	2%	20µM*	?
COc1ccc(-c2ccc3c(c2)S(=O)(=O)c2cccc(C(=O)N4CCN(c5ccccn5)CC4)c2C3=O)cc1OC	10	15µM*	/	/	18µM*	/
COc1cccc(CNS(=O)(=O)c2cc3c4c(c2)CCN4C(=O)CC3)c1	-13	-1%	/	/	-10%	13%
C[C@@H]1CC2=C(C(=O)OC(C)(C)O2)[C@H](c2ccc(Cl)cc2)O1	29	?	/	/	-24%	/
O=C(C(Sc1ccccc1)c1ccccc1)N1CCOCC1 (stereo not drawn)	3	9%	5%	-3%	7%	3%
COc1cccc(NC(=O)CN(C)C(=O)C2CC(=O)N(CCc3ccc(OC)c(OC)c3)C2)c1 (stereo not drawn)	-5	-3%	/	/	1%	/
Cc1c(C)c2ccc(OC(C)C(=O)NC3CCN(Cc4ccccc4)CC3)cc2oc1=O (stereo not drawn)	-7	?	-17%	7%	18%	?
N#Cc1cccc(NC(=O)N2CC[C@@]3(CCCNC3)C2)c1	/	-14%	-12%	4%	-90%	/
SMILES	IL1B secr inh	DT40 TDP1 no CPT	RORgamma inh	VP16 counter	TDP1 cell CPT	ELG1 DNA repair
COc1ccc(/C=N/NC(=O)c2c(-c3ccccc3)noc2C)cc1	0	-1%	1%	-13%	1%	1%
COc1ccc(CN(CC(O)COCc2ccccc2)S(=O)(=O)c2ccccc2Br)cc1OC (stereo not drawn)	-64*	16µM*	/	/	?	?
CN(C)CCCN1c2ccccc2Sc2ccccc21	?	18µM*!	20%	-2%	16µM*	0%
CC(=O)c1sc(-c2ccc(F)cc2F)nc1C	-11	0%	19%	3%	3%	?
O=C(CSc1oc(-c2ccc(F)cc2)nc1S(=O)(=O)c1ccc(Cl)cc1)c1ccccc1	/	15µM*	/	/	16µM*	/
O=C(Nc1ccccc1)c1cccc(S(=O)(=O)Nc2cccc(F)c2)c1	/	26µM*	/	/	?	/
O=C(Nc1ccccc1)OCc1cncs1	-2	-24%	28%	-9%	-17%	?
CC1=C(C(=O)N(C)C)CC(CC(=O)NC2CCCCC2)C(=O)N1CCC1=CCCCC1 (stereo not drawn)	-21	?	/	/	-5%	/
Cc1ccc(NC(=O)CSCC(=O)NC2(C)CCS(=O)(=O)C2)cc1 (stereo not drawn)	7	2%	/	/	-4%	13%
Cn1c(=O)c2c(SCC(=O)Nc3ccccc3F)nc(-c3ccccc3F)nc2n(C)c1=O	0	15µM*	2%	3%	?	6%
Cc1cccc(N2CCN(C(=O)c3ccc(N4CCCC4=O)cc3)CC2C)c1 (stereo not drawn)	-21	?	11%	-5%	?	-16%
Cc1nc2n(c(=O)c1CCN1CCC(c3noc4cc(F)ccc34)CC1)CCC[C@H]2O	/	0.53µM*	/	/	0.094µM*	/
CC(C)C[C@H](NC(=O)c1nc[nH]c1C(=O)N[C@@H](CCCCNC(=O)OC(C)(C)C)C(=O)OC(C)(C)C)C(=O)OCc1ccccc1	-19	?	7.1µM*	?	?	?
Cc1cccc2c1-c1sc(C(=O)N(C)c3cccc(Cl)c3)cc1CO2	/	?	/	/	16µM*	/
Cc1ccc(NC(=O)c2c(C)nc3sc(C(=O)Nc4ccc(F)cc4)c(N)c3c2-c2ccc(Cl)cc2)c(C)c1	/	-12%	/	/	-9%	/
CC(C)CC(=O)O/N=C1\C(=O)N(Cc2ccc(Cl)cc2)c2ccc([N+](=O)[O-])cc21	/	/	17%	?	/	-23%
Cc1ccc2c(c1)c1c(n2CC(O)CN2C(=O)CNC2=O)C(=O)CCC1 (stereo not drawn)	-10	4%	-3%	-4%	7%	-2%
NS(=O)(=O)c1ccc(N=Nc2cc3ccccc3c(C(=O)O)c2O)cc1	/	1.1µM*	/	/	0.4µM*	/
COc1ccc(N2CCN(C(=O)c3ccc(N(C)S(=O)(=O)c4ccc(OC)cc4)cc3)CC2)cc1	?	16µM*	33%	-20%	?	?
Cc1cccc(OC(C)C(=O)Nc2ccccc2C(=O)N2CCCCC2)c1 (stereo not drawn)	-10	13µM*	-1%	1%	?	-19%
